# From PubChem BioAssay (NCATS)
# Results filed as inconclusive are left out. Where a call stands in place of a potency, no number is given. Values without a mark were called inactive. Active and inactive are the calls of the source. Calls follow the shape of the dose curve; as a rule, active = well fitted curve in the direction sought with a large enough effect; inconclusive = small, poorly fitted or top-dose-only effect, or another doubt; inactive = no such curve, though single readings can be large; an effect the other way counts as inactive or inconclusive. Where a SMILES comes first, the peptide text is derived from it.
# Legend:
# [1] = qHTS to identify inhibitors of the type 1 interferon - major histocompatibility complex class I in skeletal muscle: primary screen against the NCATS Pharmaceutical Collection (AID 1347407);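 also: luminescence of HiBiT knocked into endogenous HLA-B as interferon-induced MHC class I level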; also: potency is read from the fitted curve at half-maximal effect
# Outline: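 Luminescence from HiBiT-tagged endogenous HLA-B*08:01 served as the read-out of IFN-beta-induced MHC class I in CRISPR-engineered C25cl48 myoblasts. Cells received 4 ng/ml IFN-beta plus compound (high final 46 uM, […]) for 24 h.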
# [2] = target: Protein phosphatase 1D (Homo sapiens) (UniProt O15297); test: RapidFire Mass Spectrometry qHTS Assay for Modulators of WT P53-Induced Phosphatase 1 (WIP1) (AID 1347424); also: series mostly up to about 63 µM
# Outline: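 RapidFire MS readout of dephosphorylated VEPPL-S-QETFS product, with 1 uM isotope-labelled peptide standard. Reaction: 10 nM WIP1, 2 uM phosphopeptide substrate, 5 min, room temperature, after 1 h compound preincubation; stopped with 0.5% formic acid.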
# [3] = target: Protein phosphatase 1D (Homo sapiens) (UniProt O15297); test: Rhodamine-PBP qHTS Assay for Modulators of WT P53-Induced Phosphatase 1 (WIP1) (AID 1347425)
# Outline: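 WIP1 (5 nM final) was preincubated with compound for 1 hour at room temperature. It then dephosphorylated 10 uM VEPPL-pS-QETFS peptide in Tris-HCl pH 7.5 with 30 mM MgCl2. Released Pi was detected by 10 uM Rh-PBP fluorescence (ex 525/em 598 nm) read at 1-min intervals for 11 min, as delta f1 - f0.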
# [4] = Primary qHTS for inhibitors of La Crosse Virus (LACV) - induced cell death in SH-SY5Y cells (AID 1508616);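 also: top concentration of the series differs between compounds; higher means more rescue of cells from virus-induced death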
# Outline: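 Cytopathicity rescue screen: compounds pinned onto SH-SY5Y cells, which are then infected with LACV (MOI 0.01) and held 6 days at 37C. Percent activity is scaled between infected DMSO control and uninfected DMSO control.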
# [5] = target: Calcium and integrin-binding protein 1 (Homo sapiens) (UniProt Q99828); test: Primary qHTS for Identification of Calcium Integrin Binding Protein 1 (CIB1) Competitor (AID 1508620);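 also: GST tagged CIB1 binding a fluorescein labelled alphaIIb integrin peptide tracer; top concentration of the series differs between compounds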
# Outline: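 Fluorescence polarization competition: GST-tagged CIB1 (1 uM final) preincubated with compound 15 min at room temperature, then FITC-labelled alphaIIb peptide (100 nM final) added. After 15 min at room temperature, polarization read at Ex 480/Em 540.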
# Calcium and integrin-binding protein 1 (Homo sapiens), sequence (Q99828 whole entry, looked up): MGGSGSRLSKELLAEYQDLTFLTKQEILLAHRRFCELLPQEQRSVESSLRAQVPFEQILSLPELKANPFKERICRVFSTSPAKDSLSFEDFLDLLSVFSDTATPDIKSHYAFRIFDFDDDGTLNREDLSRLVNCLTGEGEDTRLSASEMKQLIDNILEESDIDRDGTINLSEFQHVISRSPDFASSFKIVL
# Protein phosphatase 1D (Homo sapiens), sequence (O15297 whole entry, looked up): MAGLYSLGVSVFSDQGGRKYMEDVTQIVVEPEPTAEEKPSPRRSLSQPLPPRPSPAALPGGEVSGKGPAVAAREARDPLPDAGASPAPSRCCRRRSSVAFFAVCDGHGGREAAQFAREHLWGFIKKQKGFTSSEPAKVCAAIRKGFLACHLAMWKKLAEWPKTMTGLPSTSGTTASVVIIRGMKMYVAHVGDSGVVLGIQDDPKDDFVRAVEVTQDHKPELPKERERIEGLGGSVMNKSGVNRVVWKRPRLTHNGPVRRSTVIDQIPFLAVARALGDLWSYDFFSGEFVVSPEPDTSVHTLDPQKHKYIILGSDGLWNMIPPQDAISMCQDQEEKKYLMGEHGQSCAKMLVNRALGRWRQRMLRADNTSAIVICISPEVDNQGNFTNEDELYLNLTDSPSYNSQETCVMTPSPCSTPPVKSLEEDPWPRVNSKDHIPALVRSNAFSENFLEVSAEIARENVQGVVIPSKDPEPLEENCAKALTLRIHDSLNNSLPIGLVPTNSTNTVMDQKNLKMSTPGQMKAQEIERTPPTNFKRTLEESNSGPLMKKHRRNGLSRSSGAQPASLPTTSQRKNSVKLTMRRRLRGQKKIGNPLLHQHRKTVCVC
SMILES,Potency [1],Potency [2],outcome [3],outcome [4],Potency [5]
Cc1cnc(NS(=O)(=O)c2ccc(N)cc2)nc1,inactive,inactive,inactive,inactive,–
CC(C)=CCNc1ncnc2c1ncn2[C@@H]1O[C@H](CO)[C@@H](O)[C@H]1O,7.45 µM (active),inactive,inactive,inactive,–
C/C(=C1\CCOC(=O)S1)N(C=O)Cc1cnc(C)nc1N,inactive,inactive,inactive,inactive,–
O=C(Oc1ccccc1)c1cccc(C(=O)Oc2ccccc2)c1,inactive,inactive,inactive,inactive,–
O=P(O)(O)OCC(O)CO (centres undefined),inactive,inactive,inactive,inactive,–
C=CCNc1nc(NCC=C)nc(N2CCN(C(c3ccc(F)cc3)c3ccc(F)cc3)CC2)n1,inactive,inactive,inactive,inactive,–
O=c1[nH]c2ccccc2c(=O)n1CCCl,inactive,inactive,inactive,inactive,–
N=C(N)c1ccc(OCCCOc2ccc(C(=N)N)cc2)cc1,inactive,inactive,inactive,inactive,–
OCCCc1ccccc1,inactive,inactive,inactive,inactive,–
CC(C)C(=O)OCc1cccc(OC(=O)[C@@H]2N3C(=O)[C@@H](NC(=O)Cc4ccccc4)[C@H]3SC2(C)C)c1,inactive,inactive,inactive,–,–
CCCCC(O)/C=C(C)/C=C/C=C/C(=O)N1CCCC1=O (centres undefined),inactive,inactive,inactive,inactive,–
CCCCCCCCCCCCCCCCCCN(C)C,inactive,inactive,inactive,–,–
COc1ccccc1OCC1CNC(=O)O1 (centres undefined),inactive,inactive,inactive,inactive,–
CN1C(CSCC(F)(F)F)Nc2cc(Cl)c(S(N)(=O)=O)cc2S1(=O)=O (centres undefined),inactive,inactive,inactive,inactive,–
O=C(O)CCCC[P+](c1ccccc1)(c1ccccc1)c1ccccc1,inactive,inactive,inactive,inactive,–
CCOCCn1c(C2CCN(CCc3ccc(C(C)(C)C(=O)O)cc3)CC2)nc2ccccc21,inactive,inactive,inactive,inactive,–
Oc1ccccc1,inactive,inactive,inactive,inactive,–
CCCCCC1Nc2cc(C(F)(F)F)c(S(N)(=O)=O)cc2S(=O)(=O)N1 (centres undefined),inactive,inactive,inactive,inactive,–

SMILES,Potency [1],Potency [2],outcome [3],outcome [4],Potency [5]
CC(=O)N[C@@H](CO)C(=O)N[C@@H](CC(=O)O)C(=O)N[C@@H](CCCCN)C(=O)N1CCC[C@H]1C(=O)O (Ac-SDKP-OH),inactive,inactive,inactive,inactive,–
CC(Oc1c(Cl)cccc1Cl)C1=NCCN1 (centres undefined),inactive,inactive,inactive,inactive,–
CC(=O)N(c1onc(C)c1C)S(=O)(=O)c1ccc(N)cc1,inactive,inactive,inactive,inactive,–
OC[C@]1(O)OC[C@@H](O)[C@H](O)[C@@H]1O,inactive,inactive,inactive,inactive,–
CCCCC(CC)CNC(=O)CC(C)OC(=O)CCC(=O)O (centres undefined),inactive,inactive,inactive,inactive,–
CN1CC[C@H](c2c(O)cc(O)c3c(=O)cc(-c4ccccc4Cl)oc23)[C@H](O)C1,0.21 µM (active),inactive,inactive,inactive,–
O=C(c1cc(O)c(O)c(O)c1)c1ccc(O)c(O)c1O,inactive,inactive,inactive,inactive,–
Nc1cccc2c(N)cccc12,inactive,–,–,–,–
Cc1ccc(Cl)c(OCC(O)CNC(C)(C)C)c1 (centres undefined),inactive,inactive,inactive,inactive,inactive
CC[N+](CC)(CC)CCOC(=O)C(C1CCCC1)C1CCCC1,inactive,inactive,inactive,inactive,inactive
Cc1ccc2c(Cl)cc(Cl)c(O)c2n1,inactive,inactive,inactive,inactive,inactive
c1ccc(C(O[C@H]2CCCN(CCc3ccc4c(c3)OCO4)C2)c2ccccc2)cc1,inactive,inactive,inactive,inactive,inactive
CCOC(=O)C(=O)c1csc(NC=O)n1,inactive,inactive,inactive,inactive,inactive
CCCCN(CCCC)C(C(N)=O)c1ccc(OC)cc1 (centres undefined),inactive,inactive,inactive,inactive,inactive
CC[C@@H]([C@H](C)O)n1ncn(-c2ccc(N3CCN(c4ccc(OC[C@@H]5CO[C@@](Cn6cncn6)(c6ccc(F)cc6F)C5)cc4)CC3)cc2)c1=O,inactive,inactive,inactive,inactive,inactive
CCc1cc2cc(OC)c(OC)cc2c(Cc2ccccc2)n1,inactive,inactive,inactive,inactive,inactive
COc1ccc([C@@H]2Sc3ccccc3NC(=O)[C@@H]2O)cc1,inactive,inactive,inactive,inactive,inactive
CNC(=O)c1cnn(-c2nc(N)c3ncn([C@@H]4O[C@H](CO)[C@@H](O)[C@H]4O)c3n2)c1,inactive,inactive,inactive,inactive,inactive
